PostGolgi yeast: growth inhibition of a yeast mutant, post-Golgi transport screen; post-Golgi transport phenotypic cell assay; inhibition, % at 10 µM; 98,000 tested, 0.9% active; AID 739;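 note: yeast cells grown in 1536-well plates; yeast grown about 18 h at 30C before absorbance read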
CYP2C9 act: increases human cytochrome P450 2C9 activity. recombinant CYP2C9, luciferin-H conversion, luminescence; stronger effect = higher value; factor 1 = untreated enzyme, 0 = blocked. activation factor at 5 µM. P11712. 96,000 tested, 1.4% active. AID 1024;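 active = activation factor of 2 or more for CYP2C9 at a 5 µM dose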
Target sequence (P11712 whole entry, looked up): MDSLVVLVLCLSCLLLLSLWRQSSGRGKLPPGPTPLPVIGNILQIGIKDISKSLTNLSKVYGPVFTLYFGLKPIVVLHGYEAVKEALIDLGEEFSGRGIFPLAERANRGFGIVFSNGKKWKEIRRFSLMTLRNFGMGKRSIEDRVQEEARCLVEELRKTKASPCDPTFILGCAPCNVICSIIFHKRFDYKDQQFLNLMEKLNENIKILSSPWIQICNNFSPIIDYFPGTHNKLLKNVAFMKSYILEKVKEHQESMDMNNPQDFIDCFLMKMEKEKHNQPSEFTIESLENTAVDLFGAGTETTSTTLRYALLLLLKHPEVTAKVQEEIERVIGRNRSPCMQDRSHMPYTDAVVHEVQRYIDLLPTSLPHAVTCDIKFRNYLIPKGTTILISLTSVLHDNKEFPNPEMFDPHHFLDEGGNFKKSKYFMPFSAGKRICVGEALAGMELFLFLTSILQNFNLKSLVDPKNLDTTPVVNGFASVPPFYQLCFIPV
CYP2C9 inhib: blocks human cytochrome P450 2C9 | P11712 | inhibition, % at 5 µM | 96,000 tested, 20% active | CYP2C9 Supersomes, luciferin-H conversion, luminescence;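 active = blocking of liver enzyme CYP2C9 beyond about 50% at 5 µM, limit read from the data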
CYP2C19 activ: cytochrome P450 2C19 (human) activation | P33261 | recombinant CYP2C19, luciferin-H EGE luminescence; stronger effect = higher value; 0 = fully inhibited enzyme, 1 = untreated enzyme | activation factor at 5 µM | 96,000 tested, under 10 active | AID 1025;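 active = activation factor of at least 2 at 5 µM in the primary screen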
PostGolgi ctrl: growth of the yeast control strain, post-Golgi counter-screen; efflux-deficient yeast background strain, growth absorbance A615, 16 h; inhibition, % at 10 µM; 98,000 tested, 5% active; AID 738
CYP2C19 inhib: inhibitors of human CYP2C19. CYP2C19 Supersomes, luciferin-H EGE luminescence, 30 min. inhibition, % at 5 µM. 96,000 tested, 21% active. AID 778;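 active = CYP2C19 inhibition above a set limit at 5 µM in the primary screen, cut at about 50% in these data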
Numbers stand for hits. Only some compounds are listed: those with a hit (about 32% of all), similar ones and a draw of the others. Cut-off read from the data, not from the text of the source, unless noted: active = inhibition above about 30%; inactive = the rest.

Results for Cc1nc2cccc(C(=O)NCc3ccccc3)c2o1 ?
PostGolgi yeast: inactive; CYP2C9 act: inactive; CYP2C9 inhib: 62; CYP2C19 activ: inactive; PostGolgi ctrl: inactive; CYP2C19 inhib: inactive

What do the screens show for `Cc1[nH]c2ccc(F)cc2c(=O)c1SC(F)(F)C(F)C(F)(F)F` (stereo not given)?
PostGolgi yeast: inactive; CYP2C9 act: inactive; CYP2C9 inhib: 56; CYP2C19 activ: inactive; PostGolgi ctrl: inactive; CYP2C19 inhib: 80

How did CCOC(=O)c1c(NC(=O)CNCCO)sc(C)c1C do in these assays?
PostGolgi yeast: inactive; CYP2C9 act: inactive; CYP2C9 inhib: 65; CYP2C19 activ: inactive; PostGolgi ctrl: inactive; CYP2C19 inhib: inactive

Results for CCOC(=O)c1c(COC(=O)c2ccco2)nc2ccccc2[n+]1[O-] ?
PostGolgi yeast: inactive; CYP2C9 act: inactive; CYP2C9 inhib: inactive; CYP2C19 activ: inactive; PostGolgi ctrl: inactive; CYP2C19 inhib: inactive

Results for CCc1c(C)c(C#N)c2nc3ccccc3n2c1NCc1ccco1 ?
PostGolgi yeast: inactive; CYP2C9 act: inactive; CYP2C9 inhib: 70.7; CYP2C19 activ: inactive; PostGolgi ctrl: inactive; CYP2C19 inhib: inactive

How did CCOC(=O)C1CCCN(C(=O)CNS(=O)(=O)c2ccc(Br)s2)C1 (stereo not given) do in these assays?
PostGolgi yeast: inactive; PostGolgi ctrl: inactive

How did Cc1ccc(OCc2nc(-c3ccccn3)no2)cc1 do in these assays?
PostGolgi yeast: inactive; CYP2C9 act: inactive; CYP2C9 inhib: inactive; CYP2C19 activ: inactive; PostGolgi ctrl: inactive; CYP2C19 inhib: inactive

Results for CC1(C)Cc2c(C#N)c(SCc3ccccc3)nc(N3CCOCC3)c2CO1 ?
PostGolgi yeast: inactive; CYP2C9 act: inactive; CYP2C9 inhib: 88; CYP2C19 activ: inactive; PostGolgi ctrl: 38; CYP2C19 inhib: inactive

What do the screens show for `Cc1ccc2c(c1)nnn2C1CCN(S(C)(=O)=O)CC1`?
PostGolgi yeast: inactive; CYP2C9 act: inactive; CYP2C9 inhib: inactive; CYP2C19 activ: inactive; PostGolgi ctrl: inactive; CYP2C19 inhib: inactive

Results for Cc1ccc(C(=O)NCc2ccc3c(c2)OCO3)cc1S(=O)(=O)N1CCOCC1 ?
PostGolgi yeast: inactive; CYP2C9 act: inactive; CYP2C9 inhib: 76; CYP2C19 activ: inactive; PostGolgi ctrl: inactive; CYP2C19 inhib: 66

What do the screens show for `O=C(O)CCc1nn2c3ccccc3nc2n(-c2ccccc2)c1=O`?
PostGolgi yeast: inactive; CYP2C9 act: inactive; CYP2C9 inhib: inactive; CYP2C19 activ: inactive; PostGolgi ctrl: inactive; CYP2C19 inhib: inactive

Results for COc1ccc(C)cc1NC(=O)C1CCCN1S(=O)(=O)c1ccc2c(c1)CCC(=O)N2 (stereo not given) ?
PostGolgi yeast: inactive; CYP2C9 act: inactive; CYP2C9 inhib: inactive; CYP2C19 activ: inactive; PostGolgi ctrl: inactive; CYP2C19 inhib: inactive

What do the screens show for `O=C(O)c1ccc2[nH]c3c(c2c1)CSCC3`?
PostGolgi yeast: inactive; CYP2C9 act: inactive; CYP2C9 inhib: inactive; CYP2C19 activ: inactive; PostGolgi ctrl: inactive; CYP2C19 inhib: inactive

What do the screens show for `CCC(Sc1nc2n[nH]c(C)c2c(=N)n1-c1cc(Cl)ccc1C)C(=O)N1CCOCC1` (stereo not given)?
PostGolgi yeast: inactive; PostGolgi ctrl: inactive

Results for CC(=O)c1c(COC(=O)c2ccco2)nc2ccccc2[n+]1[O-] ?
CYP2C9 act: inactive; CYP2C9 inhib: 63; CYP2C19 activ: inactive; CYP2C19 inhib: 60

Results for CCS(=O)c1ccccc1C(=O)O (stereo not given) ?
PostGolgi yeast: inactive; CYP2C9 act: inactive; CYP2C9 inhib: inactive; CYP2C19 activ: inactive; PostGolgi ctrl: inactive; CYP2C19 inhib: inactive

How did CC(C)N1CC(O)=C(c2nc3ccccc3[nH]2)C1=N do in these assays?
PostGolgi yeast: inactive; CYP2C9 act: inactive; CYP2C9 inhib: inactive; CYP2C19 activ: inactive; PostGolgi ctrl: inactive; CYP2C19 inhib: 54

Results for O=C(NCc1cn2ccccc2n1)c1ccccc1 ?
PostGolgi yeast: inactive; CYP2C9 act: inactive; CYP2C9 inhib: inactive; CYP2C19 activ: inactive; PostGolgi ctrl: inactive; CYP2C19 inhib: inactive

What do the screens show for `O=C(CSc1ncnc2c1oc1ccccc12)NCc1ccco1`?
CYP2C9 act: inactive; CYP2C9 inhib: 59.8; CYP2C19 activ: inactive; CYP2C19 inhib: inactive

What do the screens show for `COC(=O)C1=C(C)N(c2ccc(C(=O)OC)cc2)C(=O)C1`?
PostGolgi yeast: inactive; CYP2C9 act: inactive; CYP2C9 inhib: inactive; CYP2C19 activ: inactive; PostGolgi ctrl: inactive; CYP2C19 inhib: inactive

Results for CC(=O)NCCOC(=O)Nc1ccncc1 ?
PostGolgi yeast: inactive; CYP2C9 act: inactive; CYP2C9 inhib: 62; CYP2C19 activ: inactive; PostGolgi ctrl: inactive; CYP2C19 inhib: inactive

Source: PubChem BioAssay
